Screening data as filed in PubChem BioAssay.
This is a sample that favours compounds with a hit; in the whole collection about 2.4% have one here.
Cruzain inh noDet – inhibitors of Trypanosoma cruzi cruzain without detergent | 2.3% of 200,000 active | AID 1476 | purified cruzain, Z-FR-AMC fluorescence, no detergent | Potency, µM, for the others: max response, negative = inhibition, actives largely listed as inhibitors;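 also: plate controls were enzyme without inhibitor for no effect and buffer without enzyme for full effect; nearly all actives have a fitted effect of over 40% in size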
Target sequence (P25779 123-467 limits assumed): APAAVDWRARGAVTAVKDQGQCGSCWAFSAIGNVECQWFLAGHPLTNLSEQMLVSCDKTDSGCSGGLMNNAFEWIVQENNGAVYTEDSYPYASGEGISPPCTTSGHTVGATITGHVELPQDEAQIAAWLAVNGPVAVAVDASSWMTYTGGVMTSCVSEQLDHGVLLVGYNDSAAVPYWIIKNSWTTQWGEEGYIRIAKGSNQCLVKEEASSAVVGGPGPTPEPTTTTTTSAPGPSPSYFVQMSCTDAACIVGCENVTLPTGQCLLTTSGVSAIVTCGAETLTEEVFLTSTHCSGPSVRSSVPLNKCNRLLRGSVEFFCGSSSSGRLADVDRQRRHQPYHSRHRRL
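Purified cruzain at 1.5 nM, pre-incubated 15 min with compound at room temperature in 100 mM sodium acetate pH 5.5, 5 mM DTT, 0.00005% Triton X-100. Reaction started with 2 uM Z-FR-AMC; AMC fluorescence increase over 60 s gives rate.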
Cruzain Triton – blocks cruzain activity in presence of Triton detergent | purified cruzain, Z-FR-AMC fluorescence, 0.01% Triton | 0.43% of 200,000 active | Potency, µM, without a hit: max response, negative = inhibition, actives largely listed as inhibitors | AID 1478;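 also: plate controls were neutral wells for no effect and buffer without enzyme for full effect; nearly all actives have a fitted effect of over 40% in size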
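Sodium acetate buffer (100 mM, pH 5.5) containing 5 mM DTT and 0.01% Triton X-100 hosted 1.5 nM cruzain and test compound for 15 min at room temperature. Cleavage of 2 uM Z-FR-AMC was then tracked by fluorescence.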
* = called active by the depositor. Calls follow the shape of the dose curve; as a rule, active = well fitted curve in the direction sought with a large enough effect; inconclusive = small, poorly fitted or top-dose-only effect, or another doubt; inactive = no such curve, though single readings can be large; an effect the other way counts as inactive or inconclusive. Potency is read from the fitted curve at half-maximal effect.

What do the screens show for `Cc1ccsc1C(=O)OCC(=O)Nc1ccc(Cl)cc1C(F)(F)F`?
Cruzain inh noDet: -3%; Cruzain Triton: 3%

What do the screens show for `Cc1ccc(NS(=O)(=O)c2ccc3c(c2)CCCN3C(=O)C2CCC2)cc1Cl`?
Cruzain inh noDet: -19%; Cruzain Triton: -5%

Results for N#C/C(=C\c1cn(-c2ccccc2)nc1-c1cc2ccccc2o1)c1nc2ccccc2[nH]1 ?
Cruzain inh noDet: 7.9µM*; Cruzain Triton: -3%

Results for COc1ccc(C(=O)NCc2ccc3c(c2)CCN3C(=O)c2ccc(F)cc2)cc1 ?
Cruzain inh noDet: 10%; Cruzain Triton: 0%

Results for N#C/C(=C\c1ccc(-c2cccc(C(F)(F)F)c2)o1)C(=O)Nn1cnnc1 ?
Cruzain inh noDet: 9%; Cruzain Triton: -13%

How did CCOC(=O)Cc1csc(N/N=C\c2cccc(Br)c2)n1 do in these assays?
Cruzain inh noDet: 32µM*; Cruzain Triton: -23%

Results for Cc1ccc(CNC(=O)Cc2nc3nc(C)cc(C)n3n2)cc1 ?
Cruzain inh noDet: -5%; Cruzain Triton: 1%

What do the screens show for `O=C(NCc1ccc(Cl)cc1)C1CCN(S(=O)(=O)c2cc([N+](=O)[O-])ccc2Cl)CC1`?
Cruzain inh noDet: 1%; Cruzain Triton: -2%

Results for CO[C@H]1[C@H](O)[C@H](O[C@@H]2[C@H](Oc3cccc4c(O)c5c(=O)oc6ccc(C)c7c(=O)oc(c34)c5c67)O[C@@H](C)[C@H](O)[C@H]2O)O[C@@H](C)[C@@H]1O ?
Cruzain inh noDet: 4%; Cruzain Triton: 5%

Results for CCOc1ccc(C2C(=O)N(C3CCCCCC3)CC(=O)N2Cc2ccc(C)cc2)cc1OC (stereo not given) ?
Cruzain inh noDet: inconclusive; Cruzain Triton: 1%

How did COc1ccc(CNC(=O)CN2C(=O)CSc3ccc(S(=O)(=O)N4CCC(C)CC4)cc32)cc1 do in these assays?
Cruzain inh noDet: 12%; Cruzain Triton: 1%

How did Cc1ccccc1CSc1cn(CC(=O)N2CCCCC2)c2ccccc12 do in these assays?
Cruzain inh noDet: -9%; Cruzain Triton: -6%

Results for CCOC(=O)Cc1csc(N/N=C/c2ccccc2)n1 ?
Cruzain inh noDet: 1%; Cruzain Triton: -7%

How did CCCCOc1ccc(S(=O)(=O)NC(=O)NCc2ccc(OCCC)cc2)cc1 do in these assays?
Cruzain inh noDet: 25µM*; Cruzain Triton: 0%

How did O=C(CSC(=S)N1CCCCC1)Nc1nc(-c2ccccc2)c(-c2ccccc2)o1 do in these assays?
Cruzain inh noDet: inconclusive; Cruzain Triton: 1%

Results for Brc1ccc(C2Nc3cccc4cccc(c34)N2)o1 ?
Cruzain inh noDet: 7.9µM*; Cruzain Triton: -12%

Results for CC(C)NC(=O)N1CCC2(CC1)CCN(S(C)(=O)=O)CC2 ?
Cruzain inh noDet: 0%; Cruzain Triton: 6%

How did O=C(Nc1nc(-c2ccco2)c(-c2ccco2)s1)C1CCC1 do in these assays?
Cruzain inh noDet: -6%; Cruzain Triton: -9%

What do the screens show for `COc1ccc(NC(=O)C2(c3ccc(NC(=O)c4ccc(OC)cc4)cc3)CCCC2)cc1`?
Cruzain inh noDet: 7.9µM*; Cruzain Triton: 0%

Results for Cc1ccc(C(C)C)c(OCC(=O)Nc2ccc(S(=O)(=O)Nc3onc(C)c3C)cc2)c1 ?
Cruzain inh noDet: 8%; Cruzain Triton: -25%

Results for OCc1cnc(SCc2ccccc2F)n1Cc1ccc(F)cc1 ?
Cruzain inh noDet: -9%; Cruzain Triton: -2%

How did Cc1c(Cl)cccc1-n1ncc(C(=O)NCc2cccs2)c1C1CCN(C(=O)OC(C)(C)C)CC1 do in these assays?
Cruzain inh noDet: 8%; Cruzain Triton: -5%

Results for O=C(Nc1cccnc1Cl)C1c2ccccc2Oc2ccccc21 ?
Cruzain inh noDet: 1%; Cruzain Triton: 3%

What do the screens show for `O[C@@H](c1cc(-c2ccccc2)nc2c1ccc1ccccc12)C1CCCCN1` (stereo not given in full)?
Cruzain inh noDet: -3%; Cruzain Triton: 4%

What do the screens show for `O=c1cc(-c2ccccc2)nc(SCc2nc(-c3cccc(C(F)(F)F)c3)no2)[nH]1`?
Cruzain inh noDet: -4%; Cruzain Triton: 2%

Results for CC(NC(=O)/C(C#N)=C1\N=C(NC(=O)c2cccs2)c2ccccc21)c1ccccc1 (stereo not given) ?
Cruzain inh noDet: 16µM*; Cruzain Triton: 0%

What do the screens show for `Cc1ccc(N2C(=O)C3C(C(=O)c4ccccc4)=NN(c4ccccc4)C3C2=O)cc1` (stereo not given)?
Cruzain inh noDet: 16µM*; Cruzain Triton: -7%

Results for N#Cc1c(Oc2ccc3ccccc3c2)sc(C(=O)c2ccccc2)c1N ?
Cruzain inh noDet: 25µM*; Cruzain Triton: 4%

Results for O=C(Nc1sc2c(c1C(=O)NCc1ccco1)CCCC2)c1cc(=O)c2cc(Cl)ccc2o1 ?
Cruzain inh noDet: -16%; Cruzain Triton: -2%

What do the screens show for `CCOC(=O)c1c(NC(=S)Nc2ccc(C)cc2)sc2c1CCC2`?
Cruzain inh noDet: inconclusive; Cruzain Triton: -5%

What do the screens show for `O=C(O)c1cc(N/N=C/c2ccc3c(c2)OCCO3)ccc1Cl`?
Cruzain inh noDet: -1%; Cruzain Triton: -8%

What do the screens show for `Cc1ccc2nc3c(cc(C(=O)NCc4cccnc4)c(=N)n3C(C)C)c(=O)n2c1`?
Cruzain inh noDet: inconclusive; Cruzain Triton: 32µM*

How did O=C(N/N=C/c1cn(-c2ccccc2)nc1-c1cccs1)c1ccc(Cl)cc1 do in these assays?
Cruzain inh noDet: 13µM*; Cruzain Triton: -9%

What do the screens show for `Cc1ccc(NC(=O)c2sc3ccccc3c2Cl)cc1`?
Cruzain inh noDet: -9%; Cruzain Triton: -1%

Results for O=C(/C=C/Nc1ccc(F)c(F)c1)c1ccc(Br)cc1 ?
Cruzain inh noDet: 25µM*; Cruzain Triton: -6%

What do the screens show for `CCc1cc2c(=O)nc3n(c2s1)Cc1ccccc1/C3=C(/O)c1ccccc1Cl`?
Cruzain inh noDet: 25µM*; Cruzain Triton: -2%

Results for CN(C)S(=O)(=O)c1ccc(C(=O)Nc2nnc(SCc3ccccc3)s2)cc1 ?
Cruzain inh noDet: 3.2µM*; Cruzain Triton: -3%

What do the screens show for `O=C(C1=NN(c2ccccc2)C2C(=O)N(c3cccc(Cl)c3)C(=O)C12)c1ccccc1` (stereo not given)?
Cruzain inh noDet: inconclusive; Cruzain Triton: -7%

Results for O=c1cc(CN2CCN(Cc3ccccc3)CC2)c2cc(Cl)ccc2o1 ?
Cruzain inh noDet: -8%; Cruzain Triton: -4%

What do the screens show for `Cc1ccc(OCCOCCn2c(-c3ccc(Cl)cc3)nc3ccccc3c2=O)cc1`?
Cruzain inh noDet: -13%; Cruzain Triton: -1%

Results for N=C(N)N ?
Cruzain inh noDet: -2%; Cruzain Triton: 8%

Results for COc1cc2ccccc2cc1C(=O)Nc1ccc(Cl)c(-c2nc3ccccc3o2)c1 ?
Cruzain inh noDet: 3.2µM*; Cruzain Triton: -2%

How did COc1ccc(S(=O)(=O)c2c(Nc3cccc(C)c3C)sc(C(=O)c3ccccc3)c2N)cc1 do in these assays?
Cruzain inh noDet: 6.3µM*; Cruzain Triton: -3%

Results for O=C(Nc1ccc(N=Nc2ccccc2)cc1)c1ccccc1Cl ?
Cruzain inh noDet: -1%; Cruzain Triton: -5%

What do the screens show for `c1ccc(-c2nc(NCC3CCCO3)c3ccccc3n2)nc1` (stereo not given)?
Cruzain inh noDet: 0%; Cruzain Triton: 4%

What do the screens show for `CC1CCC(NC(=O)c2ccc(CS(=O)(=O)c3c(Cl)cccc3Cl)o2)CC1` (stereo not given)?
Cruzain inh noDet: 2%; Cruzain Triton: 0%

Results for Cc1sc(NC(=O)c2cc3ccccc3oc2=O)c(C(=O)OC(C)C)c1-c1ccccc1 ?
Cruzain inh noDet: 3.2µM*; Cruzain Triton: -1%

Results for COc1ccc(C)cc1-n1cnc2cc(C(=O)NC3CCCCCC3)ccc21 ?
Cruzain inh noDet: -5%; Cruzain Triton: -10%
